G9a inh = blocks human histone lysine methyltransferase G9a; G9a H3K9 monomethylation, AlphaScreen, 2 h; Potency, µM (top dose mostly 102 µM), for inactives: at the highest dose activity, negative = inhibition, most hits filed as inhibitors; hit rate 8.8% among 350,000; note: % is set by controls: 0 for no effect and ±100 for the full control effect; nearly all actives have a fitted effect of over 75% in size
Target sequence (Q96KQ7 913-1193 limits assumed): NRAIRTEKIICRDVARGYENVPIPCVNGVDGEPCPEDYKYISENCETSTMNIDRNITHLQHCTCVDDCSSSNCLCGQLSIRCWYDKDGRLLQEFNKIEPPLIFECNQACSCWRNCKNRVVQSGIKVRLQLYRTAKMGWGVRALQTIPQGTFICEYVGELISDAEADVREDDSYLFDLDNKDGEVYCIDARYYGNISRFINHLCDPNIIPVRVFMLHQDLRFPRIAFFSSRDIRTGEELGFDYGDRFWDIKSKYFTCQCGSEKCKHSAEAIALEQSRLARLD
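Readings reflect AlphaScreen signal from monomethyl-H3K9 antibody detection. HMT at 20 nM; substrate b-H3K9 500 nM; cofactor SAM 20 uM; 2 h RT reaction; compounds tested as titrations in qHTS with 15 min preincubation.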
HP1b chromo inh = inhibitors of HP1-beta chromodomain binding to methylated histone tails. P83916. Potency, µM (titrated, usually from 114 µM), inactives show at the top dose activity change, negative = inhibition, actives largely listed as inhibitors. AlphaScreen HP1-beta / biotin-H3K9me3 peptide binding. hit rate 0.56% among 390,000. AID 540317; note: nearly all actives have a fitted effect of over 70% in size
Target sequence (P83916 whole entry, looked up): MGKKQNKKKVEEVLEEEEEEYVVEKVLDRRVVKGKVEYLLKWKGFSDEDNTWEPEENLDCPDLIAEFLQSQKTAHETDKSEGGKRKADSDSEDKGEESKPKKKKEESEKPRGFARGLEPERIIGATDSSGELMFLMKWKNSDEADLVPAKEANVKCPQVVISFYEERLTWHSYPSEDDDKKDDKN
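AlphaScreen: HP1-beta (50 nM) preformed 30 min with biotin-H3(1-18)K9me3 peptide (50 nM) in PBS pH 7.4, 0.01% Tween-20. Compound added for 30 min at RT, then streptavidin donor/nickel chelate acceptor beads (10 ug/mL) for 30 min.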
GLS inhibitor = blocks human kidney-isoform glutaminase activity; hit rate 0.21% among 410,000; O94925; Potency, µM (series often up to 45.5 µM), for inactives: top-dose activity change, negative = inhibition, actives largely listed as inhibitors; GLS enzymatic activity, qHTS titration; AID 624170; note: % is set by controls: 0 for no effect and ±100 for the full control effect
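Glutamate formation by hKGA was monitored fluorometrically using coupled glutamate oxidase, HRP and Amplex Red. Substrate was added as 1 mM L-glutamine solution; incubation was 30 min at RT after an initial read.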
JMJD2A Tudor = blocks the human JMJD2A Tudor domain. AlphaScreen JMJD2A-Tudor / H3K4me3 peptide binding. hit rate 4.4% among 390,000. AID 504339. Potency, µM (doses to about 114 µM), inactives show top-dose activity change, negative = inhibition, most hits filed as inhibitors. O75164; note: % is set by controls: 0 for no effect and ±100 for the full control effect; nearly all actives have a fitted effect of over 50% in size
BAZ2B inh = blocks human BAZ2B | Potency, µM (top dose mostly 114 µM), for inactives: at the highest dose activity change, negative = inhibition, actives largely listed as inhibitors | AID 504333 | Q9UIF8 | hit rate 4.4% among 360,000 | AlphaScreen BAZ2B-H3K14Ac peptide displacement; note: % is set by controls: 0 for no effect and ±100 for the full control effect; nearly all actives have a fitted effect of over 60% in size
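AlphaScreen displacement of biotin-H3(5-23)K14Ac peptide (50 nM final) from BAZ2B (50 nM final) in PBS pH 7.4, 0.01% Tween-20; complex preformed 30 min RT, then compounds (top 110 uM) 30 min RT, beads 20 min dark.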
The depositor's hits bear a star; ? = inconclusive; . = not tested or not shown; [ ] = dose if it differs, or a comment. Compounds with a hit are over-represented: about 10% of the library has one in this group of screens. Calls come from the whole dose curve; as a rule, active = well fitted curve in the direction sought with a large enough effect; inconclusive = small, poorly fitted or top-dose-only effect, or another doubt; inactive = no such curve, though single readings can be large; an effect the other way counts as inactive or inconclusive. Potency is the fitted concentration of half-maximal effect.

SMILES | G9a inh | HP1b chromo inh | GLS inhibitor | JMJD2A Tudor | BAZ2B inh
O=C(COC(=O)c1ccc(OC(F)F)cc1)NCC1CCCO1 (stereo unspecified) | . | . | 1.2% | . | .
CC1(C)CC(=O)C=C(Nc2ccc(C(=O)O)cc2)C1 | -22.3%[59 µM] | 30.6% | 13.3% | 4.6% | 10.4%
COc1cccc(CC(=O)OC(C)C(=O)Nc2ccc(N3CCOCC3)cc2)c1 (stereo unspecified) | 50.1µM* | -8.9% | 31.9% | -25.2% | 3.7%
COc1cc(C(=O)OCC(=O)NC2CCCCC2)cc2c1OCCO2 | 0.3%[12.7 µM] | 64.4% | -3.0% | 4.1% | -0.9%
O=C(NCc1cccnc1)c1ccc2c(=O)n(CCCN3CCCC3=O)c(=S)[nH]c2c1 | 39.8µM* | 53.8% | . | ? | ?
CC(=O)Nc1ccc(NC(=O)C2C3CCC(C3)C2C(=O)O)cc1 (stereo unspecified) | -4.5% | 35.2% | 0.7% | 3.3% | -14.6%
S=C(Nc1ccc(Cl)cc1)c1nc2ccccc2s1 | ? | ? | 3.9% | ? | ?
CCN(C(C)=O)c1cnc(C=NNC(N)=S)c2ccccc12 | . | 2.3% | 25.8% | 56.2µM* | .
COc1ccc(-c2csc(Nc3cc(C)ccn3)n2)cc1OC | 39.8µM* | -36.4% | -22.3% | ? | ?
O=C(NCc1cccc(Cl)c1)C1Cc2c(-c3ccc(Cl)cc3)ccnc2O1 (stereo unspecified) | . | . | 0.0% | . | .
O=C(COC(=O)CCc1ccccc1)NC1CCS(=O)(=O)C1 (stereo unspecified) | 50.1µM* | 12.6% | -6.4% | -11.7% | -5.8%
CCOc1ccccc1C(=O)Nc1cccc2ccc(C)nc12 | -5.4%[59 µM] | 13.6% | -1.6% | -13.6% | -3.1%
CC(C)CC(=O)NC(=S)Nc1cc(C(F)(F)F)ccc1N1CCOCC1 | 79.4µM* | 18.1% | 4.6% | -20.7% | 9.6%
O=C(CC(=O)N1CCN(c2ccccn2)CC1)Nc1ccc2nc3n(c(=O)c2c1)CCCCC3 | -12.5% | 26.9% | -0.2% | -3.5% | 2.9%
Cc1ccc(C(=O)Nc2ccccc2C(=O)Nc2ccccn2)cc1Cl | . | -6.1% | 2.6% | -10.3% | 11.5%
COc1ccc(-c2nn[nH]n2)cc1OC | -40.6% | 30.8% | 15.8% | -13.1% | ?
CC(C)COc1ccc(C(=O)Nc2cc3nn(-c4ccccc4)nc3cc2Cl)cc1 | -3.6%[59 µM] | 18.6% | 0.0% | 0.4% | -11.3%
Cc1ccccc1OCC(=O)Nc1ccc2c(c1)OCO2 | 45.8%[12.7 µM] | 43.3% | 3.2% | -19.3% | -5.0%
CN(C)c1ccc(C(CNC(=O)c2ccccc2C(F)(F)F)N2CCOCC2)cc1 (stereo unspecified) | -31.7%[59 µM] | -11.0% | 25.9% | -19.2% | -8.6%
O=C(O)c1cccc(N/N=C/c2sc(N3CCOCC3)nc2-c2ccccc2)c1 | ? | 26.4% | 14.3% | -25.0% | ?
CCc1ccccc1S(=O)(=O)Cc1ccc(C(=O)NCc2ccc3c(c2)OCO3)o1 | -22.9% | 44.9% | -6.2% | -12.0% | 4.4%
COc1ccc(N2CCN(C(=O)COC(=O)CSc3ccccc3)CC2)cc1 | 15.8µM* | -12.3% | 12.9% | ? | ?
Cc1nn(CC(=O)NC2C(=O)N3C(C(=O)O)=C(CSc4nnnn4C)CSC23)cc1Br (stereo unspecified) | 39.8µM* | 48.6% | -11.4% | 0.0% | ?
O=C(Nc1ccc(N2CCN(C(=O)c3ccccc3)CC2)c(Cl)c1)c1ccc(Br)o1 | 44.7µM* | 32.6% | -3.4% | -25.0% | -34.8%
Cc1ccc(NC(=O)CCC(=O)NNC(=S)Nc2ccc(F)cc2F)cc1C | . | 19.4% | 19.7% | -6.7% | -5.8%
Cc1c(C)n2c(SCC(=O)N3CCOCC3)nnc2[nH]c1=O | -29.9%[0.501 µM] | 26.8% | 0.4% | 31.6µM* | -6.4%
COC(=O)c1ccc(N2C(=O)CC(N3CCOCC3)C2=O)cc1 (stereo unspecified) | 79.4µM* | 31.6% | 3.4% | -8.7% | 11.1%
COC(=O)c1ccc(C2/C(=C(\O)c3ccc4c(c3)OCCO4)C(=O)C(=O)N2c2nnc(C)s2)cc1 (stereo unspecified) | 44.7µM* | 66.0% | 1.9% | -28.8% | -38.2%
S=c1[nH]nc(Cn2cnc3ccccc32)n1-c1ccccc1 | 8.91µM* | -7.0% | -7.3% | 4.47µM* | -14.9%
